A selection: hits, their analogues and other compounds. The true share with any hit is near 4.6%.
D1 antag: antagonists of human D1 dopamine receptor. HEK293 TREx D1 cells, calcium flux, dopamine EC80; stronger effect = lower value. activity change, negative = inhibition, % at 10 µM. 360,000 compounds, 3.2% hits; in the data active means activity change below about -30%; further: on the % scale 0 is the no-effect control and ±100 the full control effect
Target sequence (P21728 whole entry, looked up): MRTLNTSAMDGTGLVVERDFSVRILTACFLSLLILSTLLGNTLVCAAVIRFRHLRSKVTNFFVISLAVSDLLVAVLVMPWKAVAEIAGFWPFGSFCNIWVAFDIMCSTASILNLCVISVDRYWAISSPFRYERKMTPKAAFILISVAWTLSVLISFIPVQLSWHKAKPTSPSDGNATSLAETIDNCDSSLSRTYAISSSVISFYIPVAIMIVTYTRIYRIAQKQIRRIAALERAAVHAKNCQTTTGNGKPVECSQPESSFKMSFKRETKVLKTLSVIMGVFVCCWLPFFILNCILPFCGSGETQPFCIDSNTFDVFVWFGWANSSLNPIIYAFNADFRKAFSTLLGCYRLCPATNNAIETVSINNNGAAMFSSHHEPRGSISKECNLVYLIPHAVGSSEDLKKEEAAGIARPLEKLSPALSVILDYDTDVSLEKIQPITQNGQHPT
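After overnight tetracycline induction at 30 C, force-coupled D1 HEK293 cells took up a no-wash calcium dye at room temperature. Compounds were added and monitored 180 s, and the response to EC80 dopamine was then recorded.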
TRHR agonist: TRH receptor (human) agonism; P34981; 360,000 compounds, 0.18% hits; activation, % at 2 µM; TRHR cells, calcium flux fluo-8, FDSS agonist mode; further: 0% is about no effect
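TRHR-expressing cells loaded with fluo-8 calcium dye; 23 nL library compound pin-transferred, kinetic FDSS fluorescence (Ex 480/Em 530) recorded about 180 s for agonist-induced calcium release, before a 10 nM TRH EC20 addition for potentiator mode.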
D1 PAM: potentiators of human D1 dopamine receptor; 360,000 compounds, 0.036% hits; P21728; HEK293 TREx D1 cells, calcium flux, dopamine EC20 potentiation; potentiation, % at 10 µM; in the data active means potentiation above about 30%; further: 0% is about no effect
D1 agonist: agonists of human D1 dopamine receptor; 360,000 compounds, 1% hits; HEK293 T-REx D1 cells, calcium flux, agonist mode; activation, % at 2 µM; P21728; further: 0% is about no effect
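Agonism was scored from calcium flux recorded over 180 s (1 read/s) after pintool compound addition, following a 10-cycle baseline. Cells were inducible force-coupled HEK293 TREx D1, plated overnight at 30 C and loaded with no-wash calcium dye.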
TRHR enhancer: allosteric enhancers of human TRH receptor. P34981. TRHR cells, fluo-8 calcium fluorescence, EC20 TRH enhancement. enhancement, % at 2 µM. 360,000 compounds, 0.66% hits. AID 493056; in the data active means enhancement above about 30%; further: 0% is about no effect
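Enhancer read-out: after compound pinning and an initial kinetic agonist-mode read, an EC20 of TRH (10 nM final) was injected and fluo-8 calcium signal (Ex 480/Em 530) followed at 1 s/cycle for 100 cycles in TRHR-expressing cells.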
* marks the source's active call; other numbers are inactive results. Unless noted, no stated cut-off is given here; in the data, active means activation above about 30%; inactive means the rest.

Screening O=C(NCCCN1CCCC1=O)c1cccc(NS(=O)(=O)c2ccccc2)c1 returned D1 antag 7, TRHR agonist 0, D1 PAM 3, D1 agonist 3 and TRHR enhancer 3.
For Fc1ccc(-n2cc(CNCCc3ccncc3)c(-c3ccccc3Cl)n2)cc1 the results were D1 antag -32*, TRHR agonist 1, D1 PAM -2, D1 agonist 10 and TRHR enhancer 0.
For COc1cccc(/C=C/C(=O)OCC(=O)NCC2CCCO2)c1 (stereo unspecified) the results were D1 antag 16, TRHR agonist 0, D1 PAM -2, D1 agonist 4 and TRHR enhancer 0.
For O=C(CC1C(=O)NCCN1CCCc1ccccc1)NCCc1ccccc1F (stereo unspecified) the results were D1 antag -29, TRHR agonist -1, D1 PAM 2, D1 agonist 34* and TRHR enhancer -6.
CC1CCc2sc(C(=O)NCC(C)(C)N3CCOCC3)cc2C1 (stereo unspecified) was read as D1 antag -68*, TRHR agonist 0, D1 PAM -2, D1 agonist 3 and TRHR enhancer 4.
`O=C(O)c1ccc(Cl)c(NC(=O)C2CCCN2S(=O)(=O)c2cccc3nsnc23)c1` (stereo unspecified) gave D1 antag -40*, TRHR agonist 0, D1 PAM -2, D1 agonist 0 and TRHR enhancer -7.
O=C(CS(=O)(=O)Cc1ccccc1)N1CCN(Cc2ccc3c(c2)OCO3)CC1 was read as D1 antag -37*, TRHR agonist 0, D1 PAM -1, D1 agonist 5 and TRHR enhancer 1.
COc1ccc(C)cc1NC(=O)C(OC(=O)c1ccc([N+](=O)[O-])o1)c1ccccc1 (stereo unspecified) was read as D1 antag -48*, TRHR agonist -1, D1 PAM 0, D1 agonist 0 and TRHR enhancer -5.
For CCCOc1ccc(-c2nn(-c3ccccc3)cc2/C=C2\SC(N)=NC2=O)cc1C the results were D1 antag -74*, TRHR agonist 1, D1 PAM -10, D1 agonist 1 and TRHR enhancer -1.
Cc1ccc(/C=C2\Oc3cc(OC(=O)N4CCOCC4)ccc3C2=O)cc1 was read as D1 antag -25, TRHR agonist 0, D1 PAM -6, D1 agonist 0 and TRHR enhancer -7.
For CNCc1ccccc1Sc1ccc(OC)cc1 the results were D1 antag 8, TRHR agonist 0, D1 PAM -1, D1 agonist 9 and TRHR enhancer 9.
`Cc1ccc(-c2nc(CCNC(=O)C(=O)Nc3ccc(C)c(Cl)c3)cs2)cc1` gave D1 antag -25, TRHR agonist 0, D1 PAM -5, D1 agonist 0 and TRHR enhancer 12.
For CC12CCC(=O)N1C(C(=O)Nc1ccc(F)c(Cl)c1)CS2 (stereo unspecified) the results were D1 antag 4, TRHR agonist 0, D1 PAM -3, D1 agonist 1 and TRHR enhancer 35*.
Screening Cc1ccc2nc(CN3CCN(C(=O)Nc4ccc(C)c(F)c4)CC3)oc2c1 returned D1 antag -6, TRHR agonist -1, D1 PAM 0, D1 agonist 1 and TRHR enhancer -5.
`COC(=O)N/N=C\c1c(C)nn(-c2ccccc2)c1Cl` gave D1 antag -7, TRHR agonist 0, D1 PAM 0, D1 agonist 2 and TRHR enhancer -3.
CC(C)CCNC(=O)C(=O)Nc1cc2c3c(c1)CCC(=O)N3CCC2 was read as D1 antag 4, TRHR agonist -1, D1 PAM -11, D1 agonist 1 and TRHR enhancer 2.
For N#C/C(=C\c1c(Cl)cccc1Cl)c1nc2ccccc2[nH]1 the results were D1 antag -12, TRHR agonist 1, D1 PAM -6, D1 agonist 8 and TRHR enhancer -5.
CC(=O)c1ccc(N2CCN(C(=O)Nc3ccc(Cl)cc3)CC2)cc1 was read as D1 antag -51*, TRHR agonist -1, D1 PAM -2, D1 agonist 14 and TRHR enhancer -8.

Screens (PubChem)
